Measurements taken from the supplement of paper PMC6992640.
± gives the standard deviation of the averaged measurements.

Assays:
Test in all cases: cell viability (% of vehicle); higher = less cytotoxic
Details in all cases: 10 µM; 72 h
HCI01 = test system: HCI01 (cells of a triple-negative basal-like breast cancer xenograft)
HCI03 = test system: HCI03 (cells of an ER-positive luminal breast cancer xenograft)
HCI09 = test system: HCI09 (cells of a triple-negative luminal androgen receptor type breast cancer xenograft)
HCI11 = test system: HCI11 (cells of an ER-positive luminal breast cancer xenograft)
HCI13 = test system: HCI13 (cells of an ER-positive luminal breast cancer xenograft)
HCI16 = test system: HCI16 (cells of a triple-negative basal-like breast cancer xenograft)
UCD52 = test system: UCD52 (cells of a triple-negative basal-like breast cancer xenograft)
WHIM2 = test system: WHIM2 (cells of a triple-negative basal-like breast cancer xenograft)
WHIM30 = test system: WHIM30 (cells of a triple-negative basal-like breast cancer xenograft)
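Further: PDX cells carrying CMV promoter-driven luciferase, viability read as total photon flux per second by IVIS imaging following D-luciferin, vehicle control 0.1% DMSO.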

Cc1cc(C)c2c(c1)C(N(Cc1cc(C(F)(F)F)cc(C(F)(F)F)c1)c1nnn(C)n1)CCCN2CC1CCC(C(=O)O)CC1 (stereo unspecified)
cell viability (HCI01): 41.2 ± 16
cell viability (HCI03): 135
cell viability (HCI09): 61.9 ± 53
cell viability (HCI11): 98.5
cell viability (HCI13): 51.4 ± 8.7
cell viability (HCI16): 139
cell viability (UCD52): 119 ± 2.1
cell viability (WHIM2): 91.8 ± 4.9
cell viability (WHIM30): 110 ± 6.3

COc1ccccc1OCC(O)CN1CCN(CC(=O)Nc2c(C)cccc2C)CC1 (stereo unspecified) [Ranolazine]
cell viability (HCI01): 136 ± 2.8
cell viability (HCI03): 96.3
cell viability (HCI09): 134 ± 75
cell viability (HCI11): 103
cell viability (HCI13): 120 ± 35
cell viability (HCI16): 120
cell viability (UCD52): 89.4 ± 19
cell viability (WHIM2): 109 ± 19
cell viability (WHIM30): 130 ± 17

COC(=O)C1=COC(OC2OC(CO)C(O)C(O)C2O)C2C(CO)=CCC12 (stereo unspecified) [Geniposide]
cell viability (HCI01): 104 ± 24
cell viability (HCI03): 158
cell viability (HCI09): 104 ± 21
cell viability (HCI11): 98.3
cell viability (HCI13): 95.3 ± 7.7
cell viability (HCI16): 116
cell viability (UCD52): 116 ± 1.3
cell viability (WHIM2): 83.6 ± 4.8
cell viability (WHIM30): 96.53 ± 0.79

Cc1ccc(NC(=O)c2ccc(CN3CCN(C)CC3)cc2)cc1Nc1nccc(-c2cccnc2)n1 [Imatinib (STI571)]
cell viability (HCI01): 87.1 ± 42
cell viability (HCI03): 156
cell viability (HCI09): 86.31 ± 0.75
cell viability (HCI11): 89.4
cell viability (HCI13): 108 ± 5.6
cell viability (HCI16): 98.9
cell viability (UCD52): 89.2 ± 1.7
cell viability (WHIM2): 91.7 ± 19
cell viability (WHIM30): 104 ± 12

CO[C@@]1(NC(=O)[C@H](C(=O)[O-])c2ccc(O)cc2)C(=O)N2C(C(=O)[O-])=C(CSc3nnnn3C)CO[C@@H]21.[Na+].[Na+] [Moxalactam (sodium salt)]
cell viability (HCI01): 116 ± 30
cell viability (HCI03): 120
cell viability (HCI09): 108 ± 3.6
cell viability (HCI11): 66.4
cell viability (HCI16): 148
cell viability (UCD52): 144 ± 7
cell viability (WHIM2): 92.8 ± 6.9
cell viability (WHIM30): 126 ± 2.9

CC(=O)OC1(C(C)=O)CCC2C3C=C(C)C4=CC(=O)CCC4(C)C3CCC21C (stereo unspecified) [Megestrol Acetate]
cell viability (HCI01): 112 ± 6.4
cell viability (HCI03): 121
cell viability (HCI09): 106 ± 10
cell viability (HCI11): 91.8
cell viability (HCI16): 102
cell viability (UCD52): 103 ± 16
cell viability (WHIM2): 93.7 ± 14
cell viability (WHIM30): 127.9 ± 0.7

CCC(=O)OCC(=O)C1(OC(=O)CC)C(C)CC2C3CCC4=CC(=O)C=CC4(C)C3(Cl)C(O)CC21C (stereo unspecified) [Beclomethasone dipropionate]
cell viability (HCI01): 131 ± 100
cell viability (HCI03): 182
cell viability (HCI09): 144 ± 8.8
cell viability (HCI11): 123
cell viability (HCI16): 175
cell viability (UCD52): 133 ± 3.9
cell viability (WHIM2): 128 ± 3.2
cell viability (WHIM30): 123 ± 10

COc1ccccc1OCC(O)CO (stereo unspecified) [Guaifensin]
cell viability (HCI01): 108 ± 4.8
cell viability (HCI03): 131
cell viability (HCI09): 112 ± 21
cell viability (HCI11): 102
cell viability (HCI16): 117
cell viability (UCD52): 91.7 ± 1
cell viability (WHIM2): 95 ± 18
cell viability (WHIM30): 141 ± 10

Cc1cc(Nc2cc(CN3CCOCC3)c3nc(C)c(Cc4ccc(Cl)cc4F)n3n2)n[nH]1
cell viability (HCI01): 142 ± 56
cell viability (HCI03): 116
cell viability (HCI09): 64.3 ± 15
cell viability (HCI11): 196
cell viability (HCI16): 199
cell viability (UCD52): 103 ± 19

CCCC1O[C@@H]2C[C@H]3[C@@H]4CCC5=CC(=O)C=C[C@]5(C)[C@H]4[C@@H](O)C[C@]3(C)[C@]2(C(=O)CO)O1 (stereo partly specified) [Budesonide]
cell viability (HCI01): 113 ± 30
cell viability (HCI03): 102
cell viability (HCI09): 164 ± 40
cell viability (HCI11): 140
cell viability (HCI16): 173
cell viability (UCD52): 141 ± 9.5
cell viability (WHIM2): 74.4 ± 20

Nc1nnc(-c2cccc(Cl)c2Cl)c(N)n1 [Lamotrigine]
cell viability (HCI01): 95 ± 12
cell viability (HCI03): 155
cell viability (HCI09): 134 ± 32
cell viability (HCI11): 89.9
cell viability (HCI16): 128
cell viability (UCD52): 112 ± 15
cell viability (WHIM2): 96.1 ± 13
cell viability (WHIM30): 175 ± 4.1

N=C(N)NCCCC[C@@H]1NC(=O)CCSSC[C@@H](C(N)=O)NC(=O)[C@@H]2CCCN2C(=O)[C@H](Cc2c[nH]c3ccccc23)NC(=O)[C@H](CC(=O)O)NC(=O)CNC1=O [Eptifibatide]
cell viability (HCI01): 101 ± 25
cell viability (HCI03): 148
cell viability (HCI09): 120 ± 79
cell viability (HCI11): 93.4
cell viability (HCI16): 194
cell viability (UCD52): 123 ± 15
cell viability (WHIM2): 101 ± 13
cell viability (WHIM30): 138 ± 4.8

Cl.O=C(CCCN1CCC(O)(c2ccc(Cl)cc2)CC1)c1ccc(F)cc1 [Haloperidol hydrochloride]
cell viability (HCI01): 114 ± 14
cell viability (HCI03): 99.6
cell viability (HCI09): 103 ± 31
cell viability (HCI11): 106
cell viability (HCI16): 127
cell viability (UCD52): 63.4 ± 4.9
cell viability (WHIM2): 114 ± 6.5
cell viability (WHIM30): 60.2 ± 8.8

Cl.N=C(N=C(N)N)N1CCOCC1 [Moroxydine HCl]
cell viability (HCI01): 91.5 ± 36
cell viability (HCI03): 114
cell viability (HCI09): 92.5 ± 3.5
cell viability (HCI11): 89.2
cell viability (HCI16): 138
cell viability (UCD52): 87.98 ± 0.46
cell viability (WHIM2): 70.25 ± 0.58
cell viability (WHIM30): 164.7 ± 0.024

C#CC1(O)CCC2C3CCc4cc(OC)ccc4C3CCC21C (stereo unspecified) [Mestranol]
cell viability (HCI01): 131 ± 12
cell viability (HCI03): 136
cell viability (HCI09): 94.681 ± 0.043
cell viability (HCI11): 106
cell viability (HCI16): 104
cell viability (UCD52): 71.2 ± 21
cell viability (WHIM2): 159 ± 12
cell viability (WHIM30): 121.2 ± 0.15

C#C[C@]1(O)CC[C@H]2[C@@H]3CCC4=CC(=O)CC[C@@H]4[C@H]3C(=C)C[C@@]21CC [Etonogestrel]
cell viability (HCI01): 109 ± 47
cell viability (HCI03): 135
cell viability (HCI09): 102 ± 13
cell viability (HCI11): 86.3
cell viability (HCI16): 145
cell viability (UCD52): 116 ± 14
cell viability (WHIM2): 112 ± 30
cell viability (WHIM30): 146 ± 16

NCC(O)c1ccc(O)c(O)c1.O.O=C(O)C(O)C(O)C(=O)O (stereo unspecified) [Noradrenaline bitartrate monohydrate]
cell viability (HCI01): 86.8 ± 21
cell viability (HCI03): 152
cell viability (HCI09): 133 ± 34
cell viability (HCI11): 124
cell viability (HCI16): 160
cell viability (UCD52): 142 ± 4.8
cell viability (WHIM2): 73 ± 14
